The record followed here is PubChem BioAssay AID2613 (National Center for Advancing Translational Sciences (NCATS), 2010).

Molecules are shown by their SMILES. Inconclusive results are not listed. A call without a number means that no potency is given here. Active and inactive are the calls of the source. Calls come from the whole dose curve; as a rule, active = well fitted inhibition curve with a large enough effect; inconclusive = small, poorly fitted or top-dose-only effect; inactive = flat fitted curve, though single readings scatter.

The target in this test is Lysosomal acid glucosylceramidase (Homo sapiens) (UniProt P04062). Briefly: qHTS Assay for Inhibitors and Activators of N370S glucocerebrosidase as a Potential Chaperone Treatment of Gaucher Disease: Activity in N370S Spleen Homogenate Using a Red Fluorescent Substrate. As to conditions: red fluorogenic substrate; series mostly up to 49.6 µM. The source says: NIH Chemical Genomics Center [NCGC]
Chain of Lysosomal acid glucosylceramidase (Homo sapiens) (P04062 whole entry N409S): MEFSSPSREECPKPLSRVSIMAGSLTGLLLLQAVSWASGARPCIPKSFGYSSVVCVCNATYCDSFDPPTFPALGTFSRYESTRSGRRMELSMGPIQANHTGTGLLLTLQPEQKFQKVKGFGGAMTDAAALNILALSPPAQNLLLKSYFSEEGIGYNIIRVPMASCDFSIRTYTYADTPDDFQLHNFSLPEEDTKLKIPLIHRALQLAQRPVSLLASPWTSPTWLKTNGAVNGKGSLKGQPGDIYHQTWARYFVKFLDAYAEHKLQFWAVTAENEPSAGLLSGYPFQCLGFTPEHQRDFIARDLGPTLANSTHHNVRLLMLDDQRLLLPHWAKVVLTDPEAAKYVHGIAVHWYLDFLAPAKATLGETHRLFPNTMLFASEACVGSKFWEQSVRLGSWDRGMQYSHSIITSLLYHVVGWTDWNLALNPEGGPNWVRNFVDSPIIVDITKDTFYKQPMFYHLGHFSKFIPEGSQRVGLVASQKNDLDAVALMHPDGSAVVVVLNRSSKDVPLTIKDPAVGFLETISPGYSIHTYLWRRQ
NIH Molecular Libraries Probe Production Centers Network [MLPCN]
Assay Submitter (PI): Wei Zheng
Glucocerebrosidase (GC) catalyzes the hydrolysis of beta-glucocerebroside to glucose and ceramide in lysosomes. Mutations in the glucocerebrosidase gene result in Gaucher disease, an autosomal recessive lysosomal storage disorder. Many of the mutations encountered in patients with Gaucher disease are missense alterations that may cause misfolding, decreased stability and/or mistrafficking of this lysosomal protein. […] These inhibitors include iminosugar analogs and three non-iminosugar inhibitors identified from a previous HTS of 62,000 compounds with the wild type recombinant enzyme. However, the enhancement of enzyme activity by the chaperone action of an enzyme inhibitor must be balanced against the direct inhibition of the enzyme. An enzyme activator could also function as a chaperone by binding to the enzyme and helping to correct its misfolding and mistrafficking. While activators for GC have not yet been identified, they may have better therapeutic potential than inhibitors. Therefore the discovery and development of chemical activators may provide a new strategy for the chaperone therapy.
We have optimized a new assay using N370S mutant GC derived from the spleen of a Gaucher patient. […] In addition, the MLPCN compound library has expanded, which increases the chance of finding new and better probes.
This confirmation assay tests for compound activity in spleen homogenate from a patient homozygous for the N370S mutation using an alternate resorufin-based substrate.
NCGC Assay Protocol Summary:
This is a fluorogenic enzyme assay with resorufin-beta-D-glucopyranoside as the substrate and mutant N370S glucocerebrosidase from human spleen homogenate as the enzyme preparation. Upon the hydrolysis of this fluorogenic substrate, the resulting product, […] which can be detected by a standard fluorescence plate reader. Data were normalized to the controls for basal activity (without enzyme) and 100% activity (with enzyme). The AC50 values were determined from concentration-response data modeled with the standard Hill equation.
Assay buffer: 50 mM citric acid (titrated with potassium phosphate to pH 5.0), 100 mM potassium chloride, 10 mM sodium chloride, 1 mM magnesium chloride, 0.01% Tween-20.
1536-well assay protocol:
(1) Add 2 ul/well of spleen homogenate (27 ug final)
(2) Add 23 nL compounds in DMSO solution. The final titration was 0.5 nM to 58 uM.
(3) Add 2 ul of substrate (1 mM final)
(4) Incubate at 37C for 40 min.
(5) Add 2 ul stop solution (1M NaOH and 1M Glycine mixture, pH 10)
(6) Detect the assay plate in a ViewLux plate reader (PerkinElmer) with Ex=365 nm and Em=440nm.
Keywords: Glucocerebrosidase, beta-glucosidase, Gaucher Disease, pharmacological chaperone, chaperone therapy, high throughput screening, glucocerebrosidase inhibitor, MLSMR, MLSCN, NIH Roadmap, qHTS and NCGC
For orientation: Quantitative high-throughput screening tests each substance at several concentrations.
On to `CC(C)(C)C(=O)OCCNc1nc(-c2ccccc2)nc2ccccc12`, for which the Potency was 3.98 µM (active). For `COc1ccccc1C(=O)COC(=O)c1ccccc1OCC(=O)Nc1ccc(SC(F)F)cc1` the value was “inactive”; for `O=C(Nc1cc(Br)ccc1O)c1cnn2c(C(F)F)cc(C3CC3)nc12`, “inactive”. Consider `CCOc1ccc(N(CC(=O)NC2CCCCCC2)S(=O)(=O)c2c(C)[nH]c(=O)[nH]c2=O)cc1`, for which the Potency was 2.82 µM (active). For the molecule `CCN(CC)c1ccc(C(=O)Nc2ccc3nc(N4CCOCC4)cc(C)c3c2)cc1`, the Potency is 15.8 µM (active). For `S=C(NCCCc1cnc[nH]1)NCCCN(Cc1ccc(Cl)c(Cl)c1)c1ccc(Br)cn1` the value was 2.24 µM (active); for `CC(=O)Nc1ccc(NC(=O)COc2ccccc2C(=O)Nc2cccc(Cl)c2Cl)cc1`, “inactive”. To `O=C(Nc1ccccc1)c1ccc(NS(=O)(=O)c2ccccc2)cc1` belongs “inactive”; to `COc1ccccc1NC(=O)COc1ccccc1C(=O)Nc1ccccc1`, “inactive”; to `Cc1cc(N2CCOCC2)nc2ccc(NC(=O)CCC(=O)NC3CCCCC3)cc12`, “inactive”. To `Cc1cc(C)n2ncc(C(=O)Nc3cccc(O)c3)c2n1` belongs “inactive”. As for `CCc1cc(C(=O)N/N=C/c2c(C)[nH]c3ccccc23)cs1`, the Potency result was “inactive”. Take `CCC(C)NC(=O)COC(=O)c1ccccc1OCC(=O)Nc1ccc(Br)cc1` (centres undefined): the Potency result was “inactive”. To `Cc1cc(C)cc(N(CC(=O)NC2CCCCCC2)S(=O)(=O)c2c(C)[nH]c(=O)[nH]c2=O)c1` belongs 0.794 µM (active); to `O=C(Nc1cnn(Cc2ccc(F)cc2)c1)c1cnn2c(C(F)F)cc(-c3ccccc3)nc12`, “inactive”.

`O=c1cc(N2CCCCC2)c(-c2ccccc2)nn1Cc1c(Cl)cccc1Cl`: the Potency entry is “inactive”. For `CCCC1CCC(C(=O)Nc2ccc3nc(N4CCOCC4)cc(C)c3c2)CC1` (centres undefined) the value was 0.562 µM (active). For `O=S(=O)(c1ccc(Cl)cc1)N1CCN(c2nc(-c3cccs3)nc3ccccc23)CC1` the value was 0.891 µM (active). For `O=C(Nc1nccs1)c1ccc(NS(=O)(=O)c2ccc(Cl)cc2)cc1` the value was “inactive”; for `CC1(C)CC(=O)C2=C(C1)c1c(ccc3ccccc13)NC2c1ccc(Br)o1` (centres undefined), “inactive”; for `Cc1cc(N2CCOCC2)nc2ccc(NC(=O)c3ccco3)cc12`, “inactive”. With `CCc1ccc(NC(=O)c2cnn3c(C(F)F)cc(C)nc23)cc1`, the Potency entry is “inactive”.

With `O=C(COc1ccccc1C(=O)c1cnn(-c2ccccc2)c1)Nc1ccccc1`, the Potency result was “inactive”. For `O=C(NCc1ccccc1)c1ccc(NS(=O)(=O)c2ccccc2)cc1` the value was “inactive”.
